Reference: PubChem BioAssay (NCI)
This is part of a sample that, as a whole, favours compounds with a hit. Of some 79,000 tested, about 15% had one in any assay. Unmarked numbers belong to inactive results. Active and inactive are the calls of the source. Rule as the data show it: active = growth inhibition above about 70%; inactive = the rest.

Legend:
[1] = NCI Yeast Anticancer Drug Screen. Data for the rad50 strain (AID 155);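 also: 0% = growth of vehicle-only cultures of the same strain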; conditions: S. cerevisiae rad50 strain growth inhibition; at 50.0 µM; active compounds read high
In short: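 Cells are treated with compound, grown, and their growth is then scored against vehicle-only cultures of the same repair-deficient yeast strain.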

[2] = NCI Yeast Anticancer Drug Screen. Data for the mec2-1 strain (AID 157); conditions: S. cerevisiae mec2-1 strain, at 50.0 µM, active compounds read high
In short: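 Strain: mec2-1 (DNA repair/cell cycle alteration). Compound exposure, then growth measured; inhibition expressed relative to vehicle.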

[3] = NCI Yeast Anticancer Drug Screen. Data for the sgs1 mgt1 strain (AID 161);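 also: 0% = growth of cultures given vehicle only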; conditions: S. cerevisiae sgs1 mgt1 strain, at 50.0 µM, active compounds read high
In short: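 Test agents were incubated with a DNA-repair-mutant yeast strain. Growth was then read and compared against vehicle-treated controls.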

[4] = NCI Yeast Anticancer Drug Screen. Data for the cln2 rad14 strain (AID 165);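 also: 0% = growth equal to vehicle treated cultures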; conditions: S. cerevisiae cln2 rad14 strain, at 50.0 µM, active compounds read high
In short: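 Compounds are applied to the cln2 rad14 yeast strain, and growth is then compared with that of vehicle-treated cultures to give inhibition.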

[5] = NCI Yeast Anticancer Drug Screen. Data for the bub3 strain (AID 167); conditions: S. cerevisiae bub3 mutant strain, at 50.0 µM, active compounds read high
In short: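 Part of a panel of yeast mutants defective in DNA damage repair or cell cycle regulation. Each strain is grown with compound, and inhibition is calculated relative to solvent-treated cultures.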

[6] = NCI Yeast Anticancer Drug Screen. Data for the mlh1 rad18 strain (AID 175); conditions: S. cerevisiae mlh1 rad18 strain growth inhibition; at 50.0 µM; active compounds read high
In short: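 Read-out is yeast growth inhibition, calculated against vehicle-only controls. The compound was applied to a strain engineered with DNA damage repair alterations.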

| SMILES | growth inhibition [1] | growth inhibition [2] | growth inhibition [3] | growth inhibition [4] | growth inhibition [5] | growth inhibition [6] |
| --- | --- | --- | --- | --- | --- | --- |
| O=C(O)c1ccc(-c2ccc(O)cc2)cc1 | 10.8% | 5.85% | 2% | -34% | -6.7% | 9.4% |
| COc1nc(NC2OC(CO)C(O)C(O)C2O)c(/C=N/O)c(=O)n1C (configuration not stated) | 4.55% | 2.25% | -6.35% | 6.8% | 7.85% | 4.45% |
| CCCc1c(C)nc2scc(-c3ccccc3)n2c1=O | 38.7% | 16.5% | 55.1% | 37.4% | 39.4% | 34% |
| Cc1cc(=O)oc2c(CNC(Cc3ccccc3)C(=O)O)c(O)ccc12 (configuration not stated) | -39.4% | -40.6% | -24.3% | -21.1% | -22.1% | -69% |
| COc1ccc(C(=O)OC2CCCC2)cc1 | 45.8% | 6.95% | 39.5% | -9.5% | 9.6% | 24.7% |
| SCc1ccc(-c2ccc(CS)cc2)cc1 | 4.65% | 2.55% | 40% | 39.8% | 39.1% | 23.3% |
| CC(=O)/C(=N\N=C(N)N)c1ccccc1 | -25.4% | -28.8% | -19.6% | 19.8% | 18.1% | 4.5% |
| COC(=O)c1ccc(Cn2ccc(=O)n(Cc3ccc(C(=O)OC)cc3)c2=O)cc1 | 63.2% | 23.8% | 74.6% (active) | 30.6% | 31.3% | 43.1% |
| CCOC(=O)c1c2ccc(/C=C/c3ccccn3)ccc-2c(C(=O)OCC)c1N | 15.2% | -4.75% | -1% | 13% | 0.9% | -3.1% |
| CCOC(=O)C1CC(=O)c2cc(OC)c(OC)cc2C1c1ccc(OC)c(OC)c1 (configuration not stated) | 1.85% | -14.1% | 0.1% | -29.7% | 13.8% | -26.4% |
| N#C/C(=C\n1c(=S)[nH]c2ccccc21)c1nc2ccccc2s1 | -2.85% | -4.45% | -9.15% | -4.15% | 4.25% | 36.8% |
| CCN(CC)CCOc1c(C)cccc1C | -5.15% | 3.45% | -13.1% | -14.2% | 12.1% | -2% |
| O=C1Nc2noc(=O)nc2NO1 | 13.1% | 4.8% | -0.35% | -2.5% | -22.4% | -18.5% |
| CCOC(=O)C(C)CC(=O)C(C)CC(=O)C(C)C (configuration not stated) | -9.95% | 6.1% | -13.3% | -14.2% | -9.75% | -5.05% |
| O=C(Nc1ccc(Cl)c(Cl)c1)Oc1ccc(Cl)cc1C(=O)Nc1ccccc1 | -13.8% | -2.6% | 29.1% | -7.4% | 28.1% | 37.6% |
| Cc1cc2c(cc1C)C(C)(C)c1c(nc(N)[nH]c1=O)N2C | 3.7% | -1.1% | 20.5% | -15.7% | -0.45% | 1.7% |
| O=C1CC2(CCC(O)(c3ccc(Cl)cc3)C(C(=O)c3ccc(Cl)cc3)C2)C(=O)c2ccccc2N1 (configuration not stated) | -15.1% | -3.55% | -16.9% | -23.5% | -19.4% | -48.6% |
| CC(C)(CO)NCC(O)CS(=O)(=O)O (configuration not stated) | -30.8% | -16.6% | -9% | -61% | 4.25% | 0.4% |
| COc1cc(CNc2nc3c(NC(C)=O)cc(C(F)(F)F)cc3nc2-c2ccccc2)cc(OC)c1OC | -16.1% | -15.8% | -32.3% | -4.35% | 10.8% | -10.3% |
| COc1ccc(COCC[C@H](C)OC2OC(CO)C(O)C(O)C2O)cc1 (some centres not stated) | 13.9% | -8.75% | -12.9% | -6.2% | 5.25% | -71% |
| COC(=O)c1ccc(C(=O)c2ccccc2)cc1 | -1.15% | 9.15% | 27.9% | 5.55% | 14.2% | 7.7% |

| SMILES | growth inhibition [1] | growth inhibition [2] | growth inhibition [3] | growth inhibition [4] | growth inhibition [5] | growth inhibition [6] |
| --- | --- | --- | --- | --- | --- | --- |
| CCCC(=O)c1ccc2c(ccc(=O)n2C)c1 | 12.2% | -8.75% | -5.2% | 38.1% | 28.8% | 15.9% |
| OC/C=C(\I)CCCOCOCc1ccccc1 | -14.4% | -4.35% | -7.35% | -18.4% | -10.5% | -36.2% |
| CCCCCCc1ccc2c3cccc4cccc(c5cccc1c52)c43 | -9.25% | -15.6% | -22.1% | -34.2% | -11.1% | -25.6% |
| CC(=O)Nc1cc2c(cc1Cl)[nH]c(=O)c1ccccc12 | 8.1% | -10.9% | -19.8% | -3.25% | 11.4% | 7.5% |
| Cc1cccc([B-]23OCC[N+]2(CNC(=O)c2ccccc2O)CCO3)c1 (configuration not stated) | -21.6% | -19.8% | -7.5% | -11.6% | -18.4% | -16.8% |
| CC(=O)Nc1ccc(S(=O)(=O)CCS(=O)(=O)c2ccc(NC(C)=O)cc2)cc1 | 7.35% | 4.7% | -16.1% | -6.15% | 3.65% | -9.45% |
| O=C1c2ccccc2C(=O)N1/N=N/N1C(=O)c2ccccc2C1=O | 97.5% (active) | 97.7% (active) | 98.1% (active) | 96.1% (active) | 98.6% (active) | 97% (active) |
| O=C(NNC1CCN(Cc2ccccc2)CC1)c1ccccc1 | 12.5% | -18% | 5.35% | 16.9% | 2.5% | 13.4% |
| O=c1oc2ccccc2c(O)c1Cc1cccc(Cc2c(O)c3ccccc3oc2=O)c1 | 11.9% | 5.05% | 4.9% | 9.3% | -11.3% | 5% |
| Cc1nc(Nc2ccc(Cl)c(Cl)c2)sc1C(=O)/C=C/c1ccc2c(c1)OCO2 | 39.5% | 23.1% | 13.6% | -2.2% | -7.75% | 38.3% |
| O=C/C(=C1/C=Cc2cc([N+](=O)[O-])ccc2S1)c1ccccc1 | -6.5% | -18.8% | -11% | -14.8% | -9.05% | -6.6% |
| CNc1ccc(OC)cc1S(=O)(=O)c1ccccc1[N+](=O)[O-] | 2.25% | -35.4% | 35.6% | 18.7% | 4.75% | -22.2% |
| N=C(N=C(C(Cl)(Cl)Cl)C(Cl)(Cl)Cl)N=C(C(Cl)(Cl)Cl)C(Cl)(Cl)Cl | 8.75% | 15.3% | 11.1% | -8.55% | -24.2% | 19.6% |
| CN(C)/C(N)=N/S(=O)(=O)c1ccc(C#N)cc1 | 5% | 2.85% | -0.25% | 6.1% | 4.7% | 2.45% |
| CCCCc1c[nH]c(=O)[nH]c1=O | 4.55% | 5.05% | -8.4% | -34.6% | -12.6% | 5.7% |
| COc1ccc(-c2nnc(-c3ccc(OC)cc3)nn2)cc1 | 1.8% | 15.7% | -7.1% | -11.8% | 4.2% | -3% |
| O=C(O)CC(O)C(F)(F)F (configuration not stated) | 17.4% | 0.45% | 1.95% | 8.65% | 5.3% | 26.5% |
| O=CN1CCN(C=S)CC1 | -14% | -10.2% | -9.9% | 3.75% | 2.6% | -15.4% |
| CCC1CCCCCC1=O (configuration not stated) | -34% | -27.2% | -18.6% | -25.4% | -30.4% | -21.3% |
| CS(=O)c1nsc(S(C)=O)c1C#N (configuration not stated) | 1.05% | -9.7% | -1.5% | -35.6% | -9.95% | -10.6% |
| SCCCCN1CCCCC1 | -17.2% | -14.3% | 5.4% | -12.2% | -4.45% | -9.9% |
